# TIM10 inh: inhibits growth of TIM10 yeast strain; S. cerevisiae TIM10 strain growth, BacTiter-Glo luminescence, 24 h; inhibition, % at 10 µM; 1.4% of 330,000 active;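 active = inhibition of 40% or more at the single tested concentration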;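 also: wild-type TIM10 isogenic control strain grown at permissive 25 °C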
# Rce1 inhib: inhibitors of yeast Ras-converting enzyme; AID 2563; calls only; 0.27% of 290,000 active; yeast membranes, quenched prenylated peptide cleavage fluorescence;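 active = fall in fluorescence gain of 50% or more versus controls, with final raw signal at or below 3038400; inconclusive = same 50% fall but final raw signal above 3038400; inactive = fall in fluorescence gain under 50%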;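 also: plate controls were neutral control wells for no effect and wells lacking membranes for full effect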
# Target sequence (Q03530 whole entry, looked up): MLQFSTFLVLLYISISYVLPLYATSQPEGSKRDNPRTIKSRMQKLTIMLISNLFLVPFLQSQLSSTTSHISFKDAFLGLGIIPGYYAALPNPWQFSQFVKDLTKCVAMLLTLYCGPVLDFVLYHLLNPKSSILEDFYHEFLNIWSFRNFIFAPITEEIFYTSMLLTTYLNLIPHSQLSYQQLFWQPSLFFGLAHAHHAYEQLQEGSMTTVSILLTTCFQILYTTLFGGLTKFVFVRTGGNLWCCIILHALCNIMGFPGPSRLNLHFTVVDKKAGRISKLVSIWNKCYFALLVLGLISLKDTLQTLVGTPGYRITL
# tim10-1 inh: growth inhibitors of tim10-1 mutant yeast. S. cerevisiae tim10-1 ts strain growth, BacTiter-Glo, 24 h. inhibition, % at 20 µM. 2.2% of 330,000 active. AID 463190;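 active = inhibition of at least 40%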;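 also: mutant grown at 25 °C; 0% = DMSO wells with yeast and 100% = wells holding no yeast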
# PfHsp90 yeast 2: inhibits growth of yeast expressing Plasmodium falciparum Hsp90; S. cerevisiae expressing PfHsp90, BacTiter-Glo ATP, 48 h; yeast lacking PDR1 and PDR3 efflux regulators; inhibition, % at 9.4 µM; 0.32% of 310,000 active;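 active = every replicate shows inhibition above about 80%, whatever the replicate mean, limit read from the data; inconclusive = mean inhibition reaches the set limit but some replicate falls short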;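 also: 0% = DMSO neutral controls and 100% = 20 µM radicicol positive controls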
# tim23-1 inh: inhibits growth of tim23-1 mutant yeast; S. cerevisiae tim23-1 growth, BacTiter-Glo luminescence, 24 h; AID 463212; inhibition, % at 20 µM; 1.3% of 330,000 active;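 active = growth inhibition of the mutant yeast at or above 50%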;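 also: temperature-sensitive mutant grown at 25 °C; plate controls were DMSO-treated mutant yeast for no effect and medium wells lacking yeast for full effect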
# tim10-1 confirm: confirmation of tim10-1 mutant yeast growth inhibitors. 56% of 7,400 active. shares compounds with tim10-1 inh. inhibition, % at 20 µM. S. cerevisiae tim10-1 ts strain growth, BacTiter-Glo, 24 h;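 active = inhibition of yeast growth at or above a set limit in either of two repeat tests at 20 µM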;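 also: tim10-1 mutant grown at permissive 25 °C to find synthetic lethal compounds; 0% = DMSO yeast wells and 100% = medium wells without yeast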
# Starred values were filed as active, the others as inactive; i = inactive; ? = inconclusive; . = no result given; + = active, no number. The list is not random: actives were taken first. Their share in the collection is about 3.7%.
SMILES,TIM10 inh,Rce1 inhib,tim10-1 inh,PfHsp90 yeast 2,tim23-1 inh,tim10-1 confirm
Cc1ccc(-c2cc(-c3ccco3)c3c(N)c(C(=O)NN)oc3n2)cc1,7,i,23,22,30,.
CN(C)CCCN(C(=O)c1ccco1)c1nc2cc3c(cc2s1)OCO3,7,i,10,5,6,.
O=C(O)c1ccccc1Nc1cc(Cl)c2nonc2c1[N+](=O)[O-],-9,i,2,-8,12,.
Cc1nc(SCC(=O)N2CCN(c3ccccc3)CC2)c2oc3ccccc3c2n1,31,i,48*,-23,40,43*
Cc1nc(-c2cccnc2)sc1C(=O)Nc1cccc(C(F)(F)F)c1,31,i,43*,-11,22,28
Cc1cccc(NS(=O)(=O)c2cccc(C(=O)N3CCC3)c2)c1,-70,.,-54,.,-51,.
COc1cc(OC)c(C(=O)O/N=C(\N)c2ccc(C)cc2)cc1OC,33,i,46*,-14,36,49*
Cn1c(CC(=O)Nc2ccc(F)cc2)nnc1SCC(=O)Nc1nncs1,-1,i,-32,-30,-11,.
Cn1c(CS/C(N)=N/N=C/c2ccccc2)c(Br)c(=O)n1-c1ccccc1,24,i,23,4,14,.
COc1cccc(N(CC(=O)N/N=C(\C)c2cccs2)S(C)(=O)=O)c1,4,i,8,-7,6,.
Clc1ccc(Cn2ncc3c(NCc4ccco4)ncnc32)c(Cl)c1,12,i,42*,.,45,25
O=C(COc1ccc(/C=N/NS(=O)(=O)c2ccccc2)cc1)NCc1ccccc1,-4,i,2,-3,3,.
CCCCN1CC(=O)N2[C@H]3c4ccc(OC)cc4OC[C@@H]3[C@H](C(=O)OCC)[C@]2(C)C1=O,3,.,8,-44,12,.
O=C(Nc1cccnc1)c1cccc(-c2cc3ccccc3oc2=O)c1,8,i,6,22,-2,.
CC(C)N(C(=O)CSc1nc2ccccc2n1-c1ccccc1)C(C)C,28,i,45*,-26,33,28
Nn1c(=O)c2ccccc2n2c(SCc3ccc(C(F)(F)F)cc3)nnc12,12,i,29,-16,27,.
COc1ccc(-c2csc(NC(C)c3nc4cc(Cl)c(Cl)cc4n3CCCO)n2)cc1 (configuration not stated),13,i,19,-29,30,.
COc1ccc(CC(=O)Nc2ccc(N3CCOCC3)cc2)cc1S(=O)(=O)N1CCOCC1,5,i,-2,12,9,.
Cc1cccc(-c2onc3ccc(C(=O)/C=C/N(C)C)cc23)c1,12,i,48*,?,27,28
COc1ccc(OC)c(NC(=O)C2CC(=O)N(c3ccc(Br)cc3)C2)c1 (configuration not stated),23,i,43*,0,39,26
O=C(c1ccc2nc(N3CCOCC3)sc2c1)N1CCC(Cc2ccccc2)CC1,39,i,54*,-11,49,43*
NS(=O)(=O)c1ccc(CCNC(=O)c2cccc(OC(F)F)c2)cc1,-14,i,11,15,-2,.
COc1cc(/C=C(\C#N)c2nc3ccccc3s2)cc([N+](=O)[O-])c1O,15,.,46*,-12,29,29
CCOC(=O)c1ccc(N=c2sc(C(=O)OC)cc(=O)n2-c2ccc(C(=O)OCC)cc2)cc1,24,i,15,-21,20,.
COc1ccccc1-c1ccc(/C=C2\C=CC(=O)O2)o1,27,i,48*,-11,23,36*
SMILES,TIM10 inh,Rce1 inhib,tim10-1 inh,PfHsp90 yeast 2,tim23-1 inh,tim10-1 confirm
CCOC(=O)C1=CN(Cc2cccc(F)c2)S(=O)(=O)N(C)C1c1ccccc1 (configuration not stated),-5,.,17,-8,49,.
COc1cc2c(cc1OC)/C(=C/c1ccc(Br)cc1)C(=O)OC2,-13,i,43*,-104,49,16
c1ccc(-c2nc(N3CCOCC3)cc(N3CCOCC3)n2)cc1,11,i,5,10,28,.
CCOC(=O)c1c(C=O)c(C)n(Cc2ccccc2)c1C,26,i,28,50,23,.
CCN(CC)c1ncnc2c1sc1nc(C)cc(C)c12,9,i,43*,.,24,19
Cc1cccc(N2CCN(C(=O)c3ccc(CS(=O)Cc4ccc(Cl)cc4)o3)CC2)c1C (configuration not stated),24,i,54*,-37,38,7
CSc1ccc(S(=O)(=O)N2CCC(C(=O)N3CCc4ccccc4C3)CC2)cc1,10,i,43*,8,30,28
Cc1c(/C=C/C(=O)c2cccs2)cnn1C,10,i,20,3,16,.
COc1ccc(CCNC(=O)[C@@H](NC(=O)N2CC(=O)Nc3ccccc32)C(C)C)cc1OC,-3,i,18,-11,12,.
O=C1C=CN2CCOCC2C1 (configuration not stated),-11,.,-4,16,-13,.
CCc1nn(C(C)C(=O)NC2CCCCCC2)c(=O)c2cc3occc3n12 (configuration not stated),4,i,41*,-12,34,-7
CCOC(=O)C1CCCN(C2=NC(=O)/C(=C/c3ccc(N(C)C)cc3)S2)C1 (configuration not stated),18,i,27,-21,36,.
COc1ccccc1N1CCN(C(=O)c2ccc3nc[nH]c3c2)CC1,3,i,18,12,9,.
CCOC(=O)Cc1nnc2c(Nc3ccc(Cl)cc3)nc3nonc3n12,30,i,51*,-13,49,33*
Cc1cccc2sc(N(CCCN(C)C)C(=O)c3ccc(C(=O)c4ccccc4)cc3)nc12,27,i,43*,-14,3,7
CC(C)n1nnnc1SCC(=O)c1ccc2c(c1)OCCO2,21,i,24,-7,21,.
CCCC(=O)Nc1sc2c(c1C(=O)Nc1ccccn1)CCCC2,25,i,45*,8,25,23
CCC1CCCCN1C(=O)c1ccc2c(c1)C(=O)N(c1ccc(C)cc1)C2=O (configuration not stated),21,i,10,-4,16,.
c1ccc(Nc2ccccn2)cc1,24,i,19,.,21,.
CCOC(=O)C1CCN(S(=O)(=O)c2cc(Br)cc3c2N(C(=O)C2CC2)CC3)CC1,33,i,34,-13,33,.
CC(=O)c1cccc(N(C(=O)CNC(=O)c2cccs2)C(C(=O)NCC2CCCO2)c2ccccc2)c1 (configuration not stated),5,i,0,9,7,.
O=C(/C=C/c1ccc(OC2CSC2)cc1)c1ccccc1,23,i,44*,-50,26,33*
